Most compounds without a hit are left out; they make up all but 12% or so of the library.
G9a block: inhibitors of human histone lysine methyltransferase G9a; Q96KQ7; G9a H3K9 monomethylation, AlphaScreen, 2 h; Potency, µM (titrated, usually from 102 µM), actives largely listed as inhibitors; 350,000 tested, 8.8% active; AID 504332; further: nearly all actives have a fitted effect of over 75% in size
Target sequence (Q96KQ7 913-1193 limits assumed): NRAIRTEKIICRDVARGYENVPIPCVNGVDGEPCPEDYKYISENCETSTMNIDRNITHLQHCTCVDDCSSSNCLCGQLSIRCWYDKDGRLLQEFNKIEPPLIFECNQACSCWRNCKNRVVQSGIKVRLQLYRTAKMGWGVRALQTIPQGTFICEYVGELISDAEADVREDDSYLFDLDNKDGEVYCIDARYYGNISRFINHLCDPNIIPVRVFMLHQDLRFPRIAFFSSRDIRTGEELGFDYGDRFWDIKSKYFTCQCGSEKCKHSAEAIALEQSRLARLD
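Readings reflect AlphaScreen signal from monomethyl-H3K9 antibody detection. HMT at 20 nM; substrate b-H3K9 500 nM; cofactor SAM 20 uM; 2 h RT reaction; compounds tested as titrations in qHTS with 15 min preincubation.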
HP1b chromo inh: blocks HP1-beta chromodomain binding to methylated histone tails; AlphaScreen HP1-beta / biotin-H3K9me3 peptide binding; Potency, µM (titrated, usually from 114 µM), actives largely listed as inhibitors; 390,000 tested, 0.56% active; AID 540317; further: nearly all actives have a fitted effect of over 70% in size
Target sequence (P83916 whole entry, looked up): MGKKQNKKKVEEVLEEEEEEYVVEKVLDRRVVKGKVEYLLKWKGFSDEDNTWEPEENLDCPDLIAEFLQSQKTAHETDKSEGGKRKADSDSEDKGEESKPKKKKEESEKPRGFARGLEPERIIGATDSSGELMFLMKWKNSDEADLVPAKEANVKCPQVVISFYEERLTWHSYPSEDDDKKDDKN
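Compound inhibition of the preformed complex between 50 nM HP1-beta and 50 nM biotinylated H3K9me3 peptide was read by AlphaScreen. Buffer was PBS pH 7.4 with 0.01% Tween-20. Incubations ran 30 min at room temperature, with 10 ug/mL donor/acceptor beads.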
JMJD2A Tudor inh: blocks the human JMJD2A Tudor domain | 390,000 tested, 4.4% active | AlphaScreen JMJD2A-Tudor / H3K4me3 peptide binding | AID 504339 | Potency, µM (highest dose often 114 µM), usual class: inhibitors | O75164; further: nearly all actives have a fitted effect of over 50% in size
BAZ2B inh: blocks human BAZ2B. Q9UIF8. AlphaScreen BAZ2B-H3K14Ac peptide displacement. Potency, µM (highest dose often 114 µM), actives largely listed as inhibitors. 360,000 tested, 4.4% active; further: nearly all actives have a fitted effect of over 60% in size
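Compounds, titrated to a top concentration of 110 uM, were incubated 30 min at room temperature with preformed BAZ2B/acetyl-K14 H3 peptide complex (50 nM each). Proximity signal was measured by AlphaScreen after 20 min with beads.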
L3MBTL1 block: blocks human L3MBTL1. AlphaScreen L3MBTL1–H3K9me1 peptide binding. Potency, µM (series often up to 57.1 µM), most hits filed as inhibitors. 230,000 tested, 0.66% active. AID 485360; further: nearly all actives have a fitted effect of over 60% in size
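Displacement of a biotinylated histone H3(1-15) peptide monomethylated at Lys9 (75 nM) from L3MBTL1 (50 nM) was measured by AlphaScreen after a 30 min room-temperature compound incubation; cefsulodin titration served as intraplate control.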
Sfp PPTase inh: blocks B. subtilis Sfp PPTase activity. AID 1490. Biochemical Sfp PPTase activity, qHTS. 310,000 tested, 3.5% active. Potency, µM, hits mostly inhibitors;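 further: the enzyme is Sfp with the accession as filed and its product quenches rhodamine fluorescence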
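Fluorescence-quenching assay with 15 nM Sfp, 5 uM rhodamine-CoA and 12.5 uM BHQ-2-labelled ybbR peptide in pH 7.6 Hepes/MgCl2 buffer. Enzyme was pre-incubated with compound for 15 min at room temperature. Rate was taken from the 30-min fluorescence change (525/598 nm).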
Hits are given with their value; [ ] = remark or other dose. The call rests on the fitted dose curve; in most records, active means well fitted curve in the direction sought with a large enough effect; inconclusive means small, poorly fitted or top-dose-only effect, or another doubt; inactive means no such curve, though single readings can be large; an effect the other way counts as inactive or inconclusive.

What do the screens show for `CC(C)CC(=O)Nc1ccc2c(c1)nc(CCN1CCOCC1)n2C`?
G9a block: inactive; HP1b chromo inh: inactive; JMJD2A Tudor inh: inactive; BAZ2B inh: inactive; Sfp PPTase inh: inactive

What do the screens show for `O=C(Nc1ncc([N+](=O)[O-])s1)c1cccc([N+](=O)[O-])c1`?
G9a block: inconclusive; HP1b chromo inh: inactive; JMJD2A Tudor inh: inactive; BAZ2B inh: inactive; Sfp PPTase inh: inactive

Results for CC(=O)Nc1ccc(S(=O)(=O)Nc2ccc(C)c(C)c2)cc1 ?
JMJD2A Tudor inh: inactive

How did COc1c(Cl)cc(Cl)cc1CNCCO do in these assays?
G9a block: inactive; HP1b chromo inh: inactive; JMJD2A Tudor inh: inactive; BAZ2B inh: inactive; L3MBTL1 block: inactive; Sfp PPTase inh: inactive

How did CS(=O)(=O)N(CC(=O)NCc1ccc2c(c1)OCO2)Cc1ccccc1 do in these assays?
G9a block: inactive[12.7 µM]; HP1b chromo inh: inconclusive; JMJD2A Tudor inh: 18µM; BAZ2B inh: inactive; Sfp PPTase inh: inactive

Results for COc1ccc(N=c2nc(-c3ccc(C)cc3)n(-c3ccccc3)s2)cc1 ?
HP1b chromo inh: inconclusive; JMJD2A Tudor inh: inactive

Results for Cc1ccnc(NC(=O)/C=C/c2ccccc2[N+](=O)[O-])c1 ?
G9a block: inconclusive; BAZ2B inh: 56µM; L3MBTL1 block: inactive; Sfp PPTase inh: inactive

How did Cc1ccc(NC2CCCN(C(=O)CCn3nccc3C)C2)cc1C (stereo not given) do in these assays?
G9a block: inactive; HP1b chromo inh: inactive; JMJD2A Tudor inh: inactive; BAZ2B inh: inactive; Sfp PPTase inh: inactive

How did Cc1cccc(OCC(=O)N2CCC(N3CCCCCC3)CC2)c1 do in these assays?
G9a block: inconclusive; HP1b chromo inh: inconclusive; JMJD2A Tudor inh: 3.2µM; BAZ2B inh: inconclusive; L3MBTL1 block: inactive; Sfp PPTase inh: inactive

What do the screens show for `COC(=O)c1[nH]c2cccc(OC)c2c1NC(=O)CCN1CCN(c2cccc(Cl)c2)CC1`?
G9a block: 50µM; BAZ2B inh: inactive; L3MBTL1 block: inactive; Sfp PPTase inh: inactive

What do the screens show for `Cc1ncc(CN2CCCC(C(=O)Nc3ccc(-c4ccco4)cc3)C2)n1C` (stereo not given)?
G9a block: inactive; HP1b chromo inh: inconclusive; JMJD2A Tudor inh: inactive; BAZ2B inh: inactive; Sfp PPTase inh: inactive

How did CCOC(=O)COn1c(=O)c(-c2ccc(C)cc2)[n+]([O-])c2ccccc21 do in these assays?
G9a block: inactive[2.33 µM]; HP1b chromo inh: inactive; JMJD2A Tudor inh: inactive; BAZ2B inh: inactive; Sfp PPTase inh: inactive

How did CC(C)c1nnc(NC(=O)CS(=O)(=O)Cc2ccccc2)s1 do in these assays?
HP1b chromo inh: inactive; JMJD2A Tudor inh: inactive; BAZ2B inh: inconclusive; L3MBTL1 block: inactive; Sfp PPTase inh: inactive

How did O=[N+]([O-])c1cc(S(=O)(=O)Nc2ccccc2)ccc1N1CCN(c2ccccc2)CC1 do in these assays?
G9a block: 32µM; HP1b chromo inh: inconclusive; JMJD2A Tudor inh: 10µM; BAZ2B inh: 40µM; L3MBTL1 block: inconclusive; Sfp PPTase inh: inactive

Results for CCC(/C=C1\Oc2ccc(OC)cc2N1C)=C\c1sc2ccccc2[n+]1CCCS(=O)(=O)[O-] ?
HP1b chromo inh: inactive; JMJD2A Tudor inh: inactive

What do the screens show for `Cc1cccc(-n2cnc3c(c2=O)c2nc4ccccc4nc2n3Cc2ccco2)c1`?
G9a block: inconclusive; HP1b chromo inh: inactive; JMJD2A Tudor inh: inactive; BAZ2B inh: inconclusive; Sfp PPTase inh: 3.5µM

Results for S=C(NCCCN1CCOCC1)Nc1ccc(-c2nc3ccccc3[nH]2)cc1 ?
G9a block: 32µM; HP1b chromo inh: inactive; JMJD2A Tudor inh: inactive; L3MBTL1 block: inactive; Sfp PPTase inh: 35µM

Results for COc1ccc(NC(=O)CSc2nnc(-c3ccccc3Cl)n2Cc2ccco2)c(OC)c1 ?
G9a block: inconclusive; HP1b chromo inh: inconclusive; JMJD2A Tudor inh: inactive; BAZ2B inh: inconclusive; L3MBTL1 block: inactive; Sfp PPTase inh: 7.08µM

How did Cc1ccc(CC(CC(=O)O)C(=O)Nc2ccc(Cl)cc2)cc1 (stereo not given) do in these assays?
G9a block: inactive; HP1b chromo inh: inactive; JMJD2A Tudor inh: inactive; BAZ2B inh: inactive; L3MBTL1 block: inactive; Sfp PPTase inh: inactive

What do the screens show for `COCC(=O)N1CCC2(CCCN(c3ccccn3)C2)CC1`?
G9a block: inactive[12.7 µM]; Sfp PPTase inh: inactive

How did CC(=O)c1ccc2c(c1)N(CCCN1CCN(CCO)CC1)c1ccccc1S2 do in these assays?
G9a block: inconclusive; Sfp PPTase inh: inactive

How did O=C(c1ccc(NC(=S)NCc2ccc(Cl)cc2)cc1)N1CCCCC1 do in these assays?
G9a block: inactive; HP1b chromo inh: inactive; JMJD2A Tudor inh: inactive; BAZ2B inh: inactive; L3MBTL1 block: inactive; Sfp PPTase inh: inactive

What do the screens show for `CSCC[C@H](NC(=O)OC(C)(C)C)c1nnc(SCC(N)=O)o1`?
G9a block: inactive; HP1b chromo inh: inactive; JMJD2A Tudor inh: inactive; BAZ2B inh: inactive; L3MBTL1 block: inactive; Sfp PPTase inh: inactive

How did COc1cc2c(cc1OC)CN(c1ccc3ccccc3n1)CC2 do in these assays?
G9a block: inconclusive; HP1b chromo inh: inactive; JMJD2A Tudor inh: inactive; BAZ2B inh: inactive; Sfp PPTase inh: 56µM

What do the screens show for `CS(=O)(=O)c1ccc2sc(NC(=O)c3cc4ccccc4o3)nc2c1`?
G9a block: 40µM; HP1b chromo inh: inactive; JMJD2A Tudor inh: inactive; BAZ2B inh: inactive; Sfp PPTase inh: inactive

What do the screens show for `C#CCOCCOCCOCCNc1nc(N2CCN(C(=O)[C@H](Cc3ccc(O)cc3)n3cc([C@@H](N)C(C)CC)nn3)CC2)nc(N2CCN(C(=O)[C@H](CCCCN)n3cc([C@@H](N)CO)nn3)CC2)n1` (stereo not given in full)?
G9a block: inactive[12.7 µM]; HP1b chromo inh: inactive; JMJD2A Tudor inh: 39.8µM; BAZ2B inh: 50.1µM; L3MBTL1 block: inactive; Sfp PPTase inh: inactive

Results for CC(C)c1nc2ccccn2c1NC1CCCCC1 ?
G9a block: inconclusive; HP1b chromo inh: inactive; JMJD2A Tudor inh: inactive; BAZ2B inh: inactive; L3MBTL1 block: inactive; Sfp PPTase inh: inactive

Bioassay records (PubChem)
